TGFb inhibitor = qHTS for Inhibitors of TGF-b. HepG2 CAGA-GFP TGF-b/SMAD3 reporter, GFP fluorescence, 18 h; TGF-beta stimulated, 500 pg/mL final. Potency, µM (top dose mostly 46.1 µM), actives largely listed as inhibitors. 410,000 tested, 1.2% active. AID 588855, 2011; note: nearly all actives have a fitted effect of over 65% in size
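Inhibition of TGF-beta-driven CAGA-GFP reporter expression in HEPG2 cells is measured by cellular GFP fluorescence after 18 h stimulation with 500 pg/mL recombinant TGF-beta in 1% FBS medium at 37 degrees C.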
HepG2 viability = qHTS for Inhibitors of TGF-b: Cytotox Counterscreen | HepG2 CAGA-GFP viability, ATP luminescence, 18 h | Potency, µM (highest dose often 46.1 µM), actives largely listed as cytotoxic | 410,000 tested, 0.76% active
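HepG2 CAGA-GFP cells (1000/well, DMEM with 1% FBS) received compound, then TGF-beta at 500 pg/mL final, and were incubated 18 hours at 37 degrees C. Viability was read by CellTiter-Glo luminescence. Media-only wells were set as complete cell-killing and DMSO as no toxicity.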
ATXN2 expr inh = Primary qHTS for Inhibitors of ATXN expression; AID 1745845, 2022; Potency, µM (series often up to 57 µM), hits mostly inhibitors; HEK-293 ATXN2-luciferase reporter, luminescence, 24 h; 360,000 tested, 0.72% active; note: nearly all actives have a fitted effect of over 55% in size
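qHTS (up to 57 uM final) was run with 24 h compound exposure of reporter cells at 37 °C. Each well was multiplexed: SteadyGlo luminescence measured ATXN2-luciferase expression after a fluorogenic Gly-Phe-AFC viability readout (25 uM final).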
HT1080 IDH1KD tx = qHTS for induction of synthetic lethality in tumor cells producing 2HG: qHTS for the HT-1080-IDH1KD cell line; HT-1080 IDH1 knockdown viability, ATP luminescence, 48 h; Potency, µM (top dose mostly 46.1 µM), usual class: cytotoxic; 360,000 tested, 2% active; AID 686971, 2013
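Knockdown cells (IDH1KD HT-1080) received compounds 2 h after plating at 750 cells/well and were kept 48 h at 37 °C in 5% FBS RPMI. A CellTiter-Glo luminescence read gave % activity for curve fitting.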
ATXN viability = Viability Counterscreen for Primary qHTS for Inhibitors of ATXN expression; S2 cells (HEK-293 line with an ATXN2-luciferase reporter) viability, CellTiter-Fluor protease fluorescence, 24 h; AID 651635, 2014; 400,000 tested, 0.49% active; Potency, µM (top dose mostly 56.7 µM), actives largely listed as cytotoxic; note: nearly all actives have a fitted effect of over 40% in size
HT1080-NT tox = qHTS for induction of synthetic lethality in tumor cells producing 2HG: qHTS for the HT-1080-NT fibrosarcoma cell line | HT-1080-NT fibrosarcoma viability, CellTiter-Glo ATP luminescence, 48 h | 360,000 tested, 1.6% active | Potency, µM (top dose mostly 46.1 µM), hits mostly cytotoxic;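 note: NT is the 2HG producing partner of a matched IDH1 knockdown line; nearly all actives have a fitted effect of over 55% in size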
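HT-1080-NT; 750 cells/well; 5% FBS RPMI; 48 h compound, 37 degrees C; CellTiter-Glo luminescence; curve fitting and curve-class assignment.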
Numbers stand for hits; n = inactive; u = inconclusive; x = no result given; [ ] = dose if it differs, or a comment. Most compounds without a hit are left out; they make up all but 3.9% or so of the library. Calls come from the whole dose curve; as a rule, active = well fitted curve in the direction sought with a large enough effect; inconclusive = small, poorly fitted or top-dose-only effect, or another doubt; inactive = no such curve, though single readings can be large; an effect the other way counts as inactive or inconclusive.

SMILES	TGFb inhibitor	HepG2 viability	ATXN2 expr inh	HT1080 IDH1KD tx	ATXN viability	HT1080-NT tox
COc1ccc(-c2nc(N)n(S(=O)(=O)c3ccc(C)cc3)n2)cc1	n	n	n	n	n	n
CC1=CC(=O)C(C(C)C)=C/C1=N/OC(=O)c1cccc([N+](=O)[O-])c1	u	n	n	n[9.24 µM]	n	10µM
COc1cccc(N2CC(O)=C(c3nc4ccccc4c(=O)[nH]3)C2=N)c1	n	n	n	u	n	1.3µM
OC(COc1ccccc1)CN1CCN(C(c2ccccc2)c2ccccc2)CC1 (configuration not stated)	14µM	n	n	n	n	n
O=C1NC[C@H](Cc2ccc(O)cc2)N(C[C@@H]2CCCN2C[C@H](Cc2ccccc2)N2C[C@H](Cc3ccc(O)cc3)N(CC3CCCCC3)C(=O)C2=O)C1=O	x	x	n	n	n	n
OC(COc1ccc2cc(Br)ccc2c1)CN1CCCC1 (configuration not stated)	u	n	u	13µM	u	n[9.24 µM]
COc1cccc(CN2c3ccc(Br)cc3C(=O)CS2(=O)=O)c1	7.94µM	n	n	n	n	n
COc1ccc(CNCC(O)(c2ccc(Cl)cc2)c2ccc(Cl)cc2)cc1	n	10µM	u	u	u	u
CCc1ccc(/C=C(\C)C(=O)c2c(C)cc(C)[nH]c2=O)cc1	n	n	x	n	n	n
CC1(Cc2cccc(F)c2)C(=O)Nc2ccc(OC(F)(F)F)cc21 (configuration not stated)	u	n	u	u	u	n
C#CCOc1ccc(C(=O)N(C)c2ccccc2I)cc1	n	n	x	x	x	x
Cc1ccc(C(=O)c2oc3ccccc3c2NC(=O)Cc2coc3c(C)c(C)ccc23)cc1	n	n	n	x	n	x
COc1ccccc1Cc1c(C2CCCCC2)nc2ccc(Cl)cn12	u	18µM	u	u	u	u
c1ccc(OCCNc2nc(NCC3CC3)nc3ccsc23)cc1	u	n	n	u	u	21µM
Cc1ccc(N(C(=O)CNC(=O)c2ccco2)C(C(=O)NC2CCCCC2)c2cccnc2)cc1C (configuration not stated)	n	n	n	n	n	n
O=C(c1cc(COc2ccc3ncccc3c2)on1)N1CCCC1	n	n	n	15µM	n	21µM
O=C1/C(=C\c2ccccc2)CCC/C1=C/c1ccccc1	u	n	u	u	u	u
CCOC(=O)[C@]12Cc3c(cc(OC)c(OC)c3OC)[C@H]1N(Cc1ccccc1)C(=O)c1cc(OC)ccc12	x	x	20µM	u	11µM	18µM
C=CCC[C@H](Cc1ccc(F)cc1)C(=O)OC[C@@H](NC(=O)[C@@H](CC=C)CC(=O)N[C@@H](CO)Cc1ccccc1)C(C)(C)C	u	n	u	u	x	u
Cc1ccc(C(=O)Nc2cccc(C(=O)O)c2)cc1S(=O)(=O)N1CCOCC1	n	n	u	n	n	n
Cc1ccc(NNC(=O)CCc2ccccc2)c(C)c1	n	n	n	25.9µM	n	u
O=C(Nc1nc2ccccc2[nH]1)C1CCCO1 (configuration not stated)	n	n	n	n[9.24 µM]	n	n
O=C(Nc1cccc(C(=O)Nc2ccc(Cl)cn2)c1)c1ccccc1	n	n	n	n	n	n
CCCC[n+]1ccn(C2=C([O-])c3ccccc3C(=O)/C2=N\S(=O)(=O)c2ccc(Cl)cc2)c1	10µM	11µM	u	u	u	u
CCc1nnc(N/N=C\c2ccc(OC(C)=O)c(OC)c2)n1N	u	n	n	18.4µM	n	u
COc1ccc(-c2cc(C(=O)Nc3c(C)nn(Cc4ccccc4)c3C)no2)cc1	n	n	u	16µM	n	n[9.24 µM]
O=C(NCCc1ccccc1)c1cc([N+](=O)[O-])ccc1N1CCOCC1	n	n	n	n	n	n
CCC1C(=O)NCCN1Cc1ccc2c(c1)CN(Cc1cccc(OC)c1)CCO2 (configuration not stated)	x	x	x	x	n	x

Screens: PubChem BioAssay, National Center for Advancing Translational Sciences (NCATS)
